The values that follow come from PubChem BioAssay (NCI).

This is part of a sample that, as a whole, favours compounds with a hit. Of some 83,000 tested, about 20% had one in any assay.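 In brief: 96-well plates, 48 h treatment, single concentration, percent growth endpoint.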 Calls of active or inactive are those of the source. How the source made its calls: active means growth percent below 10; inactive means the rest.

This assay relates to MDA-MB-468 breast. The assay is described as follows: NCI-60 one-dose screen, 48 h (100 = growth as untreated, 0 = no growth, -100 = all killed). Conditions: 10 µM unless noted.
Consider `O=C(O)CCCCCN1C(=O)/C(=C/c2ccc(O)c(O)c2)SC1=S`, for which the growth is 103% (inactive).

For `CCCCCCCCCCNC(=O)CI`, the growth is -40.5% (active).

In the case of `COc1cc(Oc2cc(-c3cccnc3)ccc2NC(=O)Nc2ccc(F)cc2F)cc(OC)c1OC`, the growth was 97.7% (inactive).

For `N#Cc1c(-c2ccc(Cl)cc2)c(C#N)c2c(C#N)c(N)nn2c1N`, the growth was 80.1% (inactive).

Consider `O=S(=O)(NCCNc1nccc(-c2c(-c3cccc(F)c3)nc3occn23)n1)c1ccc(C(F)(F)F)cc1`, for which the growth was 74.7% (inactive).

As for `Cc1ccccc1C[P+](c1ccccc1)(c1ccccc1)c1ccccc1`, the growth is -17.6% (active).

As for `COC(=O)/C=C/c1cc(OC(C)=O)c2c(c1)C(C(=O)OC)C(c1ccc(OC(C)=O)c(OC(C)=O)c1)O2` (stereo not drawn), the growth is 35.8% (inactive).

For `CC(C)=CCC[C@](C)(O)C1CC[C@]2(C)[C@@H]1CC[C@@H]1[C@@]3(C)CC/C(=N\OCCC#N)C(C)(C)[C@@H]3CC[C@]12C` (stereo partly drawn), the growth is 83.2% (inactive).

Turning to `Cc1ccc2c(n1)C(=O)C(Cl)=C(Nc1cccc(C(C)C)c1)C2=O`, the growth is -9.52% (active).

In the case of `CC(O)c1ncc(/C=C2\SC(=S)N(Cc3ccccc3)C2=O)s1` (stereo not drawn), the growth is 65.6% (inactive).

Consider `CN1CCN(Cc2ccc(NC(=O)c3[nH]ncc3Nc3ncnc4[nH]ccc34)cc2)CC1`, for which the growth was -51.8% (active).

`CCCCOc1ncnc2nc[nH]c12`: the growth was 98.5% (inactive).

On to `C=C1C(=O)O[C@H]2[C@H]1CC/C(COC(=O)CCCCCCCCC(=O)OC/C1=C/CC[C@@]3(C)O[C@H]3[C@H]3OC(=O)C(=C)[C@@H]3CC1)=C\CC[C@@]1(C)O[C@@H]21`, for which the growth is -32.7% (active).
